High-throughput results deposited in PubChem BioAssay by National Center for Advancing Translational Sciences (NCATS).
Hits are enriched below; roughly 19% of the tested compounds scored in any of these assays.
IL1B secr inh – blocks inflammasome-driven IL-1 beta release; 360,000 compounds, 4.7% hits; activity change, % at 57.5 µM; THP-1 LPS/ATP IL-1B secretion, AlphaLISA, 16 h; hits give low values; in the data active = activity change below about -50%; inconclusive = mostly about -30% to -49%
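Secreted IL-1B measured by AlphaLISA bead assay after 16 h compound exposure of THP-1 cells; compounds (final up to 57.5 uM) added 1 h before LPS (250 ng/mL) and ATP (1.25 mM) stimulation; lower signal means less secretion.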
HT1080NT lethal – kills 2HG-producing HT-1080-NT fibrosarcoma cells | 360,000 compounds, 1.6% hits | AID 686970 | Potency, µM (doses to about 46.1 µM), without a hit: top-dose activity, negative = less viability, actives largely listed as cytotoxic | HT-1080-NT fibrosarcoma viability, CellTiter-Glo ATP luminescence, 48 h;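 also: NT is the 2HG producing partner of a matched IDH1 knockdown line; potency is read from the fitted curve at half-maximal effect; 0% = DMSO-treated cells and -100% = media-only wells without cells; nearly all actives have a fitted effect of over 55% in size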
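A 48-hour cytotoxicity screen used HT-1080-NT cells plated 2 hours before compound delivery. ATP-based CellTiter-Glo luminescence measured viability, normalized to DMSO and no-cell controls.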
TDP1 cell CPT – DT40-hTDP1 cell growth loss with CPT; chicken DT40 Tdp1-/-;hTDP1 cells + 20 nM CPT, ATP luminescence, 48 h; Potency, µM (series often up to 46.2 µM), for the others: top-dose activity change, negative = growth inhibition, usual class: inhibitors; 420,000 compounds, 12% hits; AID 686979; also: potency is read from the fitted curve at half-maximal effect; nearly all actives have a fitted effect of over 55% in size
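Chicken DT40 Tdp1-/- cells complemented with human TDP1, 400 cells/well, exposed to compounds plus 20 nM camptothecin for at least 48 h at 37 C; viability read as ATP content by CellTiter-Glo luminescence.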
DT40 TDP1 no CPT – qHTS for Inhibitors of human tyrosyl-DNA phosphodiesterase 1 (TDP1): qHTS in cells in absence of CPT. 420,000 compounds, 15% hits. AID 686978, 2013. DT40 Tdp1-/- hTDP1 cells, no CPT, ATP luminescence, 48 h. Potency, µM (top dose mostly 46.2 µM), inactives show at the top dose activity change, negative = growth inhibition, hits mostly inhibitors; also: potency is read from the fitted curve at half-maximal effect; nearly all actives have a fitted effect of over 55% in size
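Camptothecin absent (DMSO only). Human TDP1-complemented DT40 knockout cells, 400 cells/well, 37 °C for minimum 48 hr; ATP measured via CellTiter-Glo, 30 min dark incubation, luminescence.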
HT1080 IDH1KD tx – toxicity to HT-1080 IDH1 knockdown cells (counter line); HT-1080 IDH1 knockdown viability, ATP luminescence, 48 h; Potency, µM (titrated, usually from 46.1 µM), without a hit: top-dose activity, negative = toxicity, hits mostly cytotoxic; 360,000 compounds, 2% hits;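 also: potency is read from the fitted curve at half-maximal effect; 0% = DMSO wells and -100% = cell-free medium wells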
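Cytotoxicity counter-line: IDH1KD HT-1080, 48 h, CellTiter-Glo. Curves classed by r2, magnitude and activity.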
The depositor's hits bear a star; ? = inconclusive; . = no result shown; [ ] = remark or other dose. Unless noted, calls follow the shape of the dose curve; as a rule, active = well fitted curve in the direction sought with a large enough effect; inconclusive = small, poorly fitted or top-dose-only effect, or another doubt; inactive = no such curve, though single readings can be large; an effect the other way counts as inactive or inconclusive. Unless noted, % is scaled to controls: 0 for no effect and ±100 for the full control effect.

SMILES | IL1B secr inh | HT1080NT lethal | TDP1 cell CPT | DT40 TDP1 no CPT | HT1080 IDH1KD tx
COc1ccccc1CCNC(=O)Cc1c(C)c2cc(Cl)c(O)cc2oc1=O | . | . | -27.4% | -29.1% | .
N#CC1=C(N)OC2=C(CC/C2=C\c2ccccc2Cl)C1c1ccccc1Cl (stereo unspecified) | -68.0* | 0.9% | ? | 20.6µM* | 3.9%
COc1ccc(NC(=O)CN2C(=O)CSc3ccc(S(=O)(=O)N4CCCC4)cc32)cc1OC | -17.1 | 0.0% | ? | ? | 5.7%
Cc1ccc(C)c(N2CCN(C(=O)CN3C(=S)NC(C)(C)CC3C)CC2)c1 (stereo unspecified) | -3.2 | 0.0% | 23.1µM* | 23.1µM* | 7.3%
COc1ccc(Br)cc1CNc1ccc(O)cc1 | -94.6* | ? | ? | ? | ?
CC1(C)CC(Cc2ccc(Cl)nc2)N(C(=O)OC(C)(C)C)C1 (stereo unspecified) | 28.9 | 9.5% | ? | ? | 10.7%
O=C1c2ccc(-c3ccc(F)cc3OCc3ccccc3)cc2S(=O)(=O)c2cccc(C(=O)N3CCCC3)c21 | 14.3 | -4.3% | 13µM* | 14.6µM* | -7.3%
CCCN(CCC)CCCNC(=O)c1cc2c(=O)n(C)c3ccccc3c2s1 | . | . | ? | 18.4µM* | .
Cc1ccc(S(=O)(=O)NCC(=O)N/N=C/c2ccccc2O)cc1 | 116.1 | ? | 5.17µM* | 6.51µM* | ?
Cc1cccc(N2CCN(CC(=O)Nc3nccs3)CC2)c1C | 45.7 | 0.5% | -10.9% | -24.0% | -1.5%
COc1cccc(CN(C)C(=O)c2ccc(Oc3ccccc3)cc2)c1OC | -8.8 | ? | 25.9µM* | 20.6µM* | -19.7%
COc1ccc(N2C(=O)[C@@H]3C[C@H]2CN3Cc2cccn2-c2ccc(Cl)cn2)c(C)c1 | . | . | -0.8%[9.04 µM] | ? | .
C=CCN1C2CCCC1CC(NC(=O)Nc1cc(C)cc(C)c1)C2 (stereo unspecified) | -25.1 | -6.7% | ? | ? | 0.0%
CCN1CCN(C(=O)/C=C/c2c(F)cccc2Cl)CC1 | -4.8 | 13.9% | 10.3% | 0.3% | 2.3%
CCc1ccc(NC(=O)C(C)OC(=O)C2CCN(c3ccc(C(F)(F)F)cn3)CC2)cc1 (stereo unspecified) | -6.5 | 12.6% | -26.4% | ? | 9.4%
Cc1cccc(N(C)c2nc3ccc(C)cc3n3cnnc23)c1 | . | . | ? | 16.4µM* | .
O=C(Cn1[nH]c(=O)c2ccccc2c1=O)N1CCN(S(=O)(=O)c2ccc(Cl)cc2)CC1 | 0.0 | -0.8% | -15.0% | -0.4% | -1.8%
Cc1cccc(NC(=O)C(=O)NCC(c2cccnc2)N2CCc3ccccc32)c1C (stereo unspecified) | . | . | 18.4µM* | 23.1µM* | .
CCNC(=S)Nc1ccc(Cl)c([N+](=O)[O-])c1 | -88.9* | -5.4% | -16.0% | ? | -8.6%
C[C@H]1CCCCO[C@H](CN(C)C(=O)C2CCCCC2)[C@@H](C)CN([C@@H](C)CO)C(=O)c2cc(NC(=O)NC3CCCCC3)ccc2O1 | -25.2 | -2.0% | 20.6µM* | 20.6µM* | -0.8%
NS(=O)(=O)c1ccc(N2N=C(c3ccccc3)CC2c2cccc(Br)c2)cc1 (stereo unspecified) | -57.3* | -21.5% | -20.1% | -28.6% | -16.2%
O=[N+]([O-])c1ccc(CN2CCN(c3ccc([N+](=O)[O-])cc3)CC2)cc1 | -53.6* | ? | ? | 18.4µM* | ?
Cc1ccc(Cc2c(C)nc3nc(SCC(=O)NCCCN4CCCC4)nn3c2C)cc1 | -13.4 | -18.0% | 6.2% | -18.2% | -3.9%
CCc1ccc(CN(Cc2cccnc2)C(=O)/C=C/c2ccc(OC)cc2)cc1 | 0.0 | ? | -55.0% | 14.6µM* | ?
CCCN1C(=O)SC(CC(=O)Nc2ccccc2C)C1=O (stereo unspecified) | 32.4 | -1.7% | ? | ? | 0.0%
S=C(c1cn(CCOc2cccc3ccccc23)c2ccccc12)N1CCCC1 | -6.2 | -1.2% | 10.3µM* | 13µM* | -15.6%
